Screening results from PubChem.
RECQ1 inh-1 = qHTS Assay for Inhibitors of RecQ-Like Dna Helicase 1 (RECQ1) | ATP-dependent DNA helicase Q1 (Homo sapiens), P46063 | Potency, µM (highest dose often 57.3 µM), for inactives: at the highest dose activity, negative = inhibition, most hits filed as inhibitors | 240,000 tested, 0.54% active | RECQ1 DNA unwinding, red fluorescence kinetic read | AID 2549, 2010;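 further: plate controls were vehicle for no effect and no enzyme for full effect; nearly all actives have a fitted effect of over 30% in size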
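RECQ1T1 50 nM; forked duplex (20 bp + 30-nt ss tails) 200 nM, ATP 2 mM final; pH 8.0, 2 mM MgCl2, 2.5 ug/ml poly(dI-dC); 15 min compound preincubation; discontinuous kinetic read over 2 h at RT.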
BLM helicase inh-1 = qHTS Assay for Inhibitors of Bloom's syndrome helicase (BLM). RecQ-like DNA helicase BLM (Homo sapiens), P54132. recombinant BLM DNA unwinding, fluorescence dequenching. Potency, µM (highest dose often 56.1 µM), without a hit: at the highest dose activity change, negative = inhibition, most hits filed as inhibitors. 350,000 tested, 0.2% active;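 further: plate controls were vehicle for no effect and no enzyme for full effect; nearly all actives have a fitted effect of over 35% in size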
FEN1 inh-1 = qHTS Assay for the Inhibitors of Human Flap endonuclease 1 (FEN1). P39748. Recombinant FEN1 flap cleavage, fluorescence, 15 min. Potency, µM (top dose mostly 114 µM), for inactives: at the highest dose activity change, negative = inhibition, hits mostly inhibitors. 390,000 tested, 0.35% active. AID 588795, 2011; further: on the % scale 0 is the no-effect control and ±100 the full control effect; nearly all actives have a fitted effect of over 65% in size
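FEN1 at 10 nM, compound pretreatment for 15 min (room temperature), 50 nM final substrate to initiate; endpoint reads at 0 and 15 min; DMSO-only plates used as vehicle background.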
WRN helicase inh-1 = qHTS for Inhibitors of WRN Helicase | Potency, µM (titrated, usually from 114 µM), inactives show top-dose activity change, negative = inhibition, most hits filed as inhibitors | 360,000 tested, 0.46% active | Bifunctional 3'-5' exonuclease/ATP-dependent helicase WRN (Homo sapiens), Q14191 | WRN helicase unwinding, fluorescent forked duplex, kinetic; further: on the % scale 0 is the no-effect control and ±100 the full control effect; nearly all actives have a fitted effect of over 55% in size
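Kinetic fluorescence helicase assay: unwinding of a quenched forked DNA duplex (100 nM final) with 2 mM ATP final raises red fluorescence (525/598 nm). Compounds sat 15 min at room temperature with 20 nM WRN beforehand.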
L3MBTL1 inh-1 = qHTS Assay for the Inhibitors of L3MBTL1; AlphaScreen L3MBTL1–H3K9me1 peptide binding; Potency, µM (top dose mostly 57.1 µM), without a hit: at the highest dose activity, negative = inhibition, most hits filed as inhibitors; 230,000 tested, 0.66% active; Lethal(3)malignant brain tumor-like protein 1 (Homo sapiens), Q9Y468; AID 485360, 2010; further: on the % scale 0 is the no-effect control and ±100 the full control effect; nearly all actives have a fitted effect of over 60% in size
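First, the protein-peptide complex forms for 30 min at room temperature (L3MBTL1 50 nM, biotinylated H3K9me1 peptide 75 nM). Next, compounds are pin-transferred and incubated 30 min. Finally, AlphaScreen beads are added and read after 30 min.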
BLM inh = qHTS Confirmation Assay for Inhibitors of Bloom's syndrome helicase (BLM). shares compounds with BLM helicase inh-1. BLM DNA unwinding, fluorescence quenching, biochemical. Potency, µM, for inactives: max response, negative = inhibition, hits mostly inhibitors. 220 tested, 40% active. AID 2585, 2010;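 further: strand separation dequenches TAMRA so unwinding raises red fluorescence; series mostly up to about 69 µM; on the % scale 0 is the no-effect control and ±100 the full control effect; nearly all actives have a fitted effect of over 45% in size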
RECQ1 conf = Confirmation qHTS Assay for Inhibitors of RecQ-Like Dna Helicase 1 (RECQ1); 610 tested, 28% active; RECQ1 helicase DNA unwinding, fluorescence; shares compounds with RECQ1 inh-1; Potency, µM (highest dose often 229 µM), inactives show top-dose activity change, negative = inhibition, actives largely listed as inhibitors; further: on the % scale 0 is the no-effect control and ±100 the full control effect; nearly all actives have a fitted effect of over 45% in size
RECQ1 ADP FP = Counterscreen for RECQ1 Inhibitors: ADP Fluorescence Polarization Displacement Assay; shares compounds with RECQ1 inh-1; ADP fluorescence polarization displacement counterscreen; Potency, µM (series often up to 228 µM), inactives show top-dose activity change, negative = inhibition, hits mostly inhibitors; 530 tested, 27% active; further: on the % scale 0 is the no-effect control and ±100 the full control effect; nearly all actives have a fitted effect of over 45% in size
RECQ1 inh-2 = Confirmation qHTS Assay for Inhibitors of RecQ-Like Dna Helicase 1 (RECQ1) - Round 2 Cherry Picks | shares compounds with RECQ1 inh-1 | recombinant RECQ1 DNA unwinding, red fluorescence | 1,100 tested, 15% active | Potency, µM (series often up to 119 µM), for inactives: top-dose activity, negative = inhibition, actives largely listed as inhibitors | AID 504841, 2011; further: on the % scale 0 is the no-effect control and ±100 the full control effect; nearly all actives have a fitted effect of over 50% in size
L3MBTL1 inh-2 = qHTS Assay for the Inhibitors of L3MBTL1: Hit Validation. shares compounds with L3MBTL1 inh-1. L3MBTL1 methyl-lysine binding inhibition, biochemical qHTS. Potency, µM, most hits filed as inhibitors. 500 tested, 91% active. AID 540279, 2011; further: nearly all actives have a fitted effect of over 70% in size
L3MBTL1 ctr = qHTS Assay for the Inhibitors of L3MBTL1: Hit Validationin AlphaScreen Counterscreen; shares compounds with L3MBTL1 inh-1; AlphaScreen counterscreen, signal inhibition; Potency, µM (highest dose often 57.1 µM), for the others: at the highest dose activity change, negative = inhibition, actives largely listed as inhibitors; 500 tested, under 10 active; AID 602224, 2012; further: 0% is about no effect
FEN1 inh-2 = qHTS Assay for the Inhibitors of FEN1: Confirmatory Assay for Cherry-picked Compounds; shares compounds with FEN1 inh-1; FEN1 flap cleavage, TAMRA/BHQ2 fluorogenic DNA substrate; Potency, µM, actives largely listed as inhibitors; 880 tested, 79% active; AID 720498, 2013; further: nearly all actives have a fitted effect of over 60% in size
WRN helicase inh-2 = qHTS for Inhibitors of WRN Helicase: Confirmatory Assay for Cherry-picked Compounds; shares compounds with WRN helicase inh-1; 610 tested, 63% active; Potency, µM (titrated, usually from 57.1 µM), inactives show top-dose activity, negative = inhibition, actives largely listed as inhibitors; WRN helicase DNA unwinding, fluorescence kinetic; further: nearly all actives have a fitted effect of over 65% in size
TO DNA binding = qHTS for Inhibitors of WRN Helicase: Thiazole Orange DNA Binding Counterscreen; Potency, µM (series often up to 57.1 µM), inactives show at the highest dose activity change, negative = inhibition, usual class: inhibitors; AID 720499, 2013; 610 tested, 10% active; shares compounds with WRN helicase inh-1; thiazole orange DNA binding displacement, fluorescence;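 further: drop in dye fluorescence marks compound binding to DNA; on the % scale 0 is the no-effect control and ±100 the full control effect; nearly all actives have a fitted effect of over 60% in size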
BLM helicase inh-2 = qHTS for Inhibitors of WRN Helicase: BLM Helicase Counterscreen for WRN Inhibitors | shares compounds with WRN helicase inh-1 | Recombinant BLM helicase DNA unwinding, red fluorescence | Potency, µM (titrated, usually from 57.1 µM), for inactives: at the highest dose activity change, negative = inhibition, usual class: inhibitors | 610 tested, 60% active | AID 720503, 2013; further: nearly all actives have a fitted effect of over 60% in size
* = called active by the depositor; i = inactive; ? = inconclusive; nt = no result given; [ ] = remark or other dose. This is a sample that favours compounds with a hit; in the whole collection about 0.99% have one here. The call rests on the fitted dose curve; in most records, active means well fitted curve in the direction sought with a large enough effect; inconclusive means small, poorly fitted or top-dose-only effect, or another doubt; inactive means no such curve, though single readings can be large; an effect the other way counts as inactive or inconclusive. Potency means the concentration at half of the fitted maximal effect.

SMILES	RECQ1 inh-1	BLM helicase inh-1	FEN1 inh-1	WRN helicase inh-1	L3MBTL1 inh-1	RECQ1 inh-2	others
CCOc1ccc(-c2nc(SCC(=O)Nc3ccc(C)c(C)c3)n3[nH]c(=O)cc3n2)cc1	nt	14µM*	?	nt	nt	nt	BLM inh=18µM*;WRN helicase inh-2=15µM*;TO DNA binding=9%;BLM helicase inh-2=3µM*
O=C(Nc1cccc(O)c1)c1cnn2cccnc12	i	-4%	2%	-8%	nt	nt
CCCc1cc(=O)oc2c(CN3CCCC3)c(O)ccc12	-9%	-1%	-1%	7%	4%	nt
CCc1ccc(C(=O)c2cn(CC(=O)Nc3cccc(OC)c3)c3ccc(OC)cc3c2=O)cc1	nt	20µM*	40µM*	nt	-3%	nt	BLM inh=20µM*;FEN1 inh-2=67*;WRN helicase inh-2=19µM*;TO DNA binding=-6%;BLM helicase inh-2=4.3µM*
O=C(O)CSc1cc(C(=O)c2ccccc2O)cn2c(=O)c3c4c(sc3nc12)CCCC4	2%	25µM*	?	45µM*	nt	nt	BLM inh=32µM*;FEN1 inh-2=48*;WRN helicase inh-2=9.6µM*;TO DNA binding=?;BLM helicase inh-2=3.4µM*
CNC(=O)COC(=O)c1cc(-c2ccco2)nc2ccccc12	22µM*	16µM*	50µM*	79µM*	28µM*	?	BLM inh=?;L3MBTL1 inh-2=3.4*;L3MBTL1 ctr=2%;FEN1 inh-2=?;WRN helicase inh-2=15µM*;TO DNA binding=-29%;BLM helicase inh-2=4.8µM*
Cc1ccc(S(=O)(=O)c2c(N)n(CCCN(C)C)c3nc4ccccc4nc23)cc1	-2%	-4%	11%	-4%	12%	nt
O=S(=O)(c1ccccc1)N1CCC2(CC1)CN(C(c1ccccc1)c1ccccc1)C2	-5%	-2%	nt	nt	nt	nt
COc1ccc(NC(=O)c2c3c(nc4ccccc24)CCC3)cc1S(=O)(=O)N1CCOCC1	22µM*	?	-18%	?	32µM*	?
O=C(CCc1ccccc1)NNC(=O)Nc1ccccc1	20%	-6%	5%	-3%	0%	nt
O=C(CSc1n[nH]c(=O)[nH]c1=O)Nc1ccc2c(c1)C(=O)c1ccccc1C2=O	i	13µM*	28µM*	32µM*	28µM*	nt	BLM inh=16µM*;WRN helicase inh-2=8.6µM*;TO DNA binding=12µM*;BLM helicase inh-2=4.3µM*
Cc1ccc(S(=O)(=O)N2CCN(C(=O)c3cc4c(s3)CCCC4)CC2)cc1	nt	nt	17%	-3%	0%	nt
CCCCC(=O)Nc1sc2c(c1-c1nc3ccccc3s1)CCN(C(C)=O)C2	7%	-24%	nt	nt	-8%	nt
Cn1cnc([N+](=O)[O-])c1S(=O)(=O)Oc1cccc2ccccc12	nt	nt	4%	-88%	nt	nt	WRN helicase inh-2=?;TO DNA binding=-7%;BLM helicase inh-2=?
CCOc1ccc2[nH]c(=O)c(C(c3nnnn3Cc3ccco3)N3CCN(C)CC3)cc2c1 (centres undefined)	7.1µM*	1.1µM*	1%	4%	-25%	4%	BLM inh=3%;RECQ1 conf=24%[114 µM];RECQ1 ADP FP=45µM*
CCc1cc(=O)oc2cc(C)c(CN3CCCC3)c(O)c12	7.1µM*	11µM*	25µM*	32µM*	4µM*	?	BLM inh=?;RECQ1 conf=50µM*;RECQ1 ADP FP=72%[91.9 µM];WRN helicase inh-2=15µM*;TO DNA binding=24µM*;BLM helicase inh-2=3.8µM*
O=C(O)CN1C(=O)/C(=C/C=C/c2ccccc2)SC1=S	-8%	-3%	-1%	-1%	11%	nt
O=C1C=C(N(CCO)Cc2ccccc2)c2ccccc2C1=O	?	?	-18%	-5%	?	?
CSCc1ccc(C(=O)N2CCC(N3CCC(C(=O)NC(C)C)CC3)CC2)o1	nt	-2%	-7%	-14%	nt	nt
COc1ccc(N=Cc2cc(Cc3ccccc3Cl)cc([N+](=O)[O-])c2O)cc1OC	-3%	-1%	-26%	2%	nt	nt
N/C(=N\c1nc(CSc2ccc(Cl)cc2)cc(=O)[nH]1)Nc1cccc2ccccc12	-13%	-4%	-6%	8%	nt	nt
O=C(COC(=O)c1cc(-c2ccco2)nc2ccccc12)NCc1ccccc1	-5%	-8%	8%	-17%	nt	nt
